From PubChem BioAssay (NCI) come the findings set out here.

Several values for one entry are separate records, joined by “and”; a condition that tells them apart may be missing. Equal entries are not always repeated. Compounds without any hit were thinned out: in the full panel of roughly 83,000, 20% have a hit.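 Testing used 96-well plates and a 48-hour single-concentration exposure. Example: -40 means 40% of the starting cells died.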 Activity calls are given as the source filed them. How the source made its calls: active means growth percent below 10; inactive means the rest.

This test deals with MDA-MB-468 breast. Put plainly: NCI-60 one-dose screen, 48 h (100 = growth as untreated, 0 = no growth, -100 = all killed). Particulars: 10 µM unless noted.
`c1ccc(-c2nc(Nc3ccc(-c4nc5ccccc5[nH]4)cc3)nc(N3CCOCC3)n2)cc1`: the growth was -62.7% (active).

Take `CN1CCN(Cc2ccc(NC(=O)c3cncc(C#Cc4cnc(N)c5ccccc45)c3)cc2C(F)(F)F)CC1`: the growth is -80.8% (active).

As to `COc1cc(/C=C/C(=O)c2ccc(-n3cc(CN4CCN(c5cc6c(cc5F)c(=O)c(C(=O)O)cn6C5CC5)CC4)nn3)cc2)cc(OC)c1OC`, the growth was 72.5% (inactive).

Regarding `O=[N+]([O-])c1ccc2[nH]cc(-c3c4ccccc4cc4[nH]c5ccc([N+](=O)[O-])cc5c34)c2c1`, the growth is 23.9% (inactive).

For `O=S(=O)(O)CCl`, the growth was 108% (inactive).

With `CN[C@]12CC3(C=CC(=O)C=C3)O[C@@]1(Cc1ccc(OC)cc1)N(C)C(=O)N2`, the growth is 36.4% (inactive).

Turning to `COc1ccc(C2=NOC(CC(=O)N(CCO)CCO)C2)cc1OC1CCCC1` (stereo not given), the growth was 90.2% (inactive).

Consider `C#CCNC(=O)c1cccc2c1cc(C)n2-c1nc2c(c(NCc3ccccc3)n1)CCCC2`, for which the growth is -50.9% (active).

For the compound `COC(=O)CC[C@@H]1O[C@@H](c2ccc(F)cc2)[C@@H](O)[C@H]1O`, the growth is 96.5% (inactive).

Consider `CC(=O)Oc1ccc(O)cc1`, for which the growth is 95.5% (inactive).

As for `COc1cc(-c2nc3ccccc3[nH]2)ccc1OCc1nnc(-c2ccc(Br)cc2)o1`, the growth was 80.5% (inactive).

Consider `O=C(Nc1ccccc1Cl)c1cnc2ccc(C3CCNCC3)cn12`, for which the growth is 63.3% (inactive).

Take `C=C1C(=O)O[C@@H]2/C=C(/C)C3=CC(=O)[C@@](C)(C[C@H](OC(=O)/C(C)=C\C)[C@@H]12)O3`: the growth is -43.6% (active).

As for `COc1ccc(CN2c3ccccc3Sc3ccccc32)c(F)c1`, the growth is 2.44% (active).

Consider `O=C(O)C(C(=O)O)c1cccc2ccccc12`, for which the growth is 101% (inactive).

As to `CCS(=O)(=O)N1CCN(c2ccc(Nc3ncc(C(N)=O)c(NC4CC4)n3)cc2)CC1`, the growth was 42.2% (inactive).

On to `O=C(N/N=C(\CS(=O)(=O)c1ccccc1)c1cc2ccccc2oc1=O)c1ccccc1`, for which the growth is 117% (inactive).

As for `COc1ccc(NC(=O)Nc2ccc(OCCCCCC(=O)NO)cc2)cc1`, the growth is 93.1% (inactive).

Regarding `O=C(O)c1ccc(-n2cc(CNc3ccc(F)cc3)c(-c3ccc(C(F)(F)F)cc3)n2)cc1`, the growth is 83.2% (inactive).

Turning to `Cc1[nH]c2ccccc2c1/C=N/Nc1ncnc2sc3c(c12)CCN(CC(=O)OC(C)(C)C)C3`, the growth is 47.5% (inactive).

`O=C(c1ccc(F)c(F)c1Nc1ccc(I)cc1F)N1CC(O)([C@@H]2CCCCN2)C1`: the growth is 25.2% (inactive).

In the case of `O=[N+]([O-])c1ccccc1NC1c2ccccc2Oc2ccccc21`, the growth is 30.6% (inactive).

Turning to `FC(F)(F)c1ccc(-c2cn3nc(-c4c[nH]c5ccc(Br)cc45)sc3n2)cc1`, the growth was 103% (inactive).

For the compound `COc1ccc([C@@H]2[C@@H](O)C(=O)N2c2cc(OC)c(OC)c(OC)c2)cc1Cl`, the growth is 22.8% (inactive).

Consider `CCOC(=O)C1=C(c2ccccc2)N=c2s/c(=C/c3ccc(Br)cc3)c(=O)n2C1c1ccc(O)cc1` (stereo not given), for which the growth is 83.7% (inactive).

For `NC(=NCCCOc1ccc(Cl)cc1)Nc1ccc(C(F)(F)F)cc1`, the growth is -8.47% (active).

Turning to `NCCNc1nc2ccccc2c2c(=O)c3cc(F)cc(Cl)c3sc12`, the growth is -12.5% (active).

In the case of `COc1cc(C(=O)c2c(-c3ccccc3)oc3ccccc23)cc(OC)c1O`, the growth is 0.857% (active).

For the compound `O=C(O)[C@@H]1[C@H]2C[C@H]3c4[nH]c5ccccc5c4CCN3C[C@@H]2CC[C@@H]1O`, the growth was 104% (inactive).

Consider `CCN1CCN(c2cc(C(=O)Nc3cccc(Nc4ccc5c(OC)cccc5n4)c3)cc(C(F)(F)F)c2)CC1`, for which the growth is 23.8% (inactive).

Consider `CCCCCCCC1(C)NC(=O)NC1=O` (stereo not given), for which the growth was 115% (inactive).

`CCOc1ccc(Nc2c3ccccc3nc3ccccc23)cc1`: the growth was 102% (inactive) and -9.77% (active).

Consider `CCOC(=O)/C=C1\S/C(=N\Nc2cc(=O)[nH]c3ccc(Br)cc23)N(c2ccccc2)C1=O`, for which the growth is 56.1% (inactive).

Regarding `COc1c([C@@H](CC(C)C)OC(C)=O)ccc2c1C(=O)OCc1cc(C)cc(O)c1O2`, the growth was 8.08% (active).

Take `CN(C)CCOC(=O)C(C)(C)C`: the growth is 98.9% (inactive).

As to `CCCCCCCc1n(Cc2ccc3ccccc3c2)c2ccccc2[n+]1Cc1ccc2ccccc2c1`, the growth is -69.6% (active).

Turning to `O=C(Nc1ccccc1C(=O)NCC1CC1)c1cccs1`, the growth is 102% (inactive).

Turning to `CNC(=O)c1cc(Oc2ccc(NC(=O)Nc3ccc(Cl)c(C(C)(C)C)c3)c(F)c2)ccn1`, the growth was 7.76% (active).

`CCCCCC(=O)O[C@]1(C(C)=O)CCC2C3CCC4=CC(=O)CC[C@]4(C)C3CC[C@@]21C` (stereo not given in full): the growth was -2.63% (active).

As for `C=C(C)[C@@H]1CC[C@]2(C(=O)OCCOCCOCC[P+](c3ccccc3)(c3ccccc3)c3ccccc3)CC[C@]3(C)[C@H](CC[C@@H]4[C@@]5(C)CC[C@H](C)C(C)(C)[C@@H]5CC[C@]43C)[C@@H]12`, the growth was -67.6% (active).
